# Test results taken from ChEMBL document CHEMBL1201862, “PubChem BioAssay data set” (2004).
# In all, about 400,000 compounds went through this assay and about 2,100 (0.53%) were called active. Not shown: some 14% with an inconclusive outcome. How the calls were made is not given here. The list comes from a sample in which actives are over-represented; it also holds similar structures and randomly drawn compounds.
# Molecular target: Ataxin-2 (Homo sapiens) (UniProt Q99700)
# Test: qHTS for Inhibitors of ATXN expression.
# Format: functional
# Sequence of Ataxin-2 (Homo sapiens) (Q99700 whole entry): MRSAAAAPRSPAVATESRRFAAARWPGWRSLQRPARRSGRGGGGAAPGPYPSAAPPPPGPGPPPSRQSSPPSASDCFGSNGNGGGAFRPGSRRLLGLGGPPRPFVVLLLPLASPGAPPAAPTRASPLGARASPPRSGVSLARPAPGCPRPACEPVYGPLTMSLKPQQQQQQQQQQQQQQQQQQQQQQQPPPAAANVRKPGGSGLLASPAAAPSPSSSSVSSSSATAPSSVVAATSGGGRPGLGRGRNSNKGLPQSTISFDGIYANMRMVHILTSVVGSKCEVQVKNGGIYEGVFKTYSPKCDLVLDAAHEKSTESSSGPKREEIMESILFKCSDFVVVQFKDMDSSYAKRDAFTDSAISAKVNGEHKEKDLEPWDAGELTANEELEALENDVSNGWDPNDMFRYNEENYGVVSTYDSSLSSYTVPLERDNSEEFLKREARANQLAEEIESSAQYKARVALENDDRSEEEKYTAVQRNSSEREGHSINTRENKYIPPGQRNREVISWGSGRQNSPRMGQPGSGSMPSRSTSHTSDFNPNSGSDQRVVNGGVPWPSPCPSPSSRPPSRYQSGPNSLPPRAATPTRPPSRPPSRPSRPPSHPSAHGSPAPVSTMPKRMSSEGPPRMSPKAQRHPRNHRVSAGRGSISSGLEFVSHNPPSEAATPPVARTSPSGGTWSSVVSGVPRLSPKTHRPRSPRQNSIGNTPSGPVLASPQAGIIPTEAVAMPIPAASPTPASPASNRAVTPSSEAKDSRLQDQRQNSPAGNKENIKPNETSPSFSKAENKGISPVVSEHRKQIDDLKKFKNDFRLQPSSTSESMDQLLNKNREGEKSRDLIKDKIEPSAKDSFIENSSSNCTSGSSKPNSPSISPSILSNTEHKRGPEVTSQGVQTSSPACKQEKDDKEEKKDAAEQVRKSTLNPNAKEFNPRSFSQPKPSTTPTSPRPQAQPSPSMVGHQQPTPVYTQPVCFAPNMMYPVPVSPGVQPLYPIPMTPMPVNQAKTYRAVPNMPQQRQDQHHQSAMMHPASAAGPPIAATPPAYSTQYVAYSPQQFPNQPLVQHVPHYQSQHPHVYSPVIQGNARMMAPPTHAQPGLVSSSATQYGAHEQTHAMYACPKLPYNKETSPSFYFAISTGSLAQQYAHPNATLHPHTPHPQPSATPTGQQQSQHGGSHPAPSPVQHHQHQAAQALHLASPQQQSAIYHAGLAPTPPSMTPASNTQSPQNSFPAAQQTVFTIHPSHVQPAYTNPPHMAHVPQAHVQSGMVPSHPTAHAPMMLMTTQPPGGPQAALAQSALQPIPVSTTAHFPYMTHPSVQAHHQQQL
row,Structure (SMILES),Potency
1,Cc1sc(-c2ccccn2)nc1OC(=O)c1ccc(F)cc1F,inactive
2,COC(CNC(=O)c1ccc2c3c(onc13)-c1ccccc1C2=O)OC,22.4 µM (active)
3,O=c1c2cc(N3CCOCC3)ccc2[nH]c(=S)n1CCc1ccccc1,inactive
4,N#Cc1cnn2c(-c3cccc([N+](=O)[O-])c3)ccnc12,inactive
5,O=C(N[C@@H](Cc1ccccc1)C(=O)OCc1ccccc1)c1[nH]cnc1C(=O)N1CCN(c2ccccc2)CC1,22.4 µM (active)
6,CCOc1ccc(-c2csc(/C(C#N)=C\c3ccc(O)c([N+](=O)[O-])c3)n2)cc1,8.91 µM (active)
7,COc1cc(/C=N\NS(=O)(=O)c2ccccc2)cc(OC)c1OC,inactive
8,COc1ccc(C2C3=C(CC(C)(C)CC3=O)N(C)C3=C2C(=O)CC(C)(C)C3)cc1,inactive
9,COc1ccc(/C=C/C(=O)NCC(=O)N/N=C/c2cccnc2)cc1,inactive
10,OC(CNc1ccccc1)Cn1ccc2ccccc21 (stereo unspecified),inactive
11,CN(C)c1ccccc1-c1cc(NC=O)c2ncc(-c3cccc(C(F)(F)F)c3)n2c1,inactive
12,O=C(O)CCC(=O)N1CCN(c2nc(-c3ccccc3)c3ccccc3n2)CC1,inactive
13,OCCN(CCO)c1ccc(C(c2ccccc2Cl)c2ccc(N(CCO)CCO)cc2Cl)c(Cl)c1,39.8 µM (active)
14,CCCCC(CC)CN1C(=O)/C(=C/c2c[nH]nc2-c2ccccc2)SC1=S (stereo unspecified),22.4 µM (active)
15,CCOC(=O)c1c(NC(C)=O)sc2c(OCC(O)CNC(C)(C)C)c(Br)ccc12 (stereo unspecified),39.8 µM (active)
16,CC(C)c1cccc(C(C)C)c1N=C(S)Nc1cccc(Cl)c1,inactive
17,c1ccc(CCNc2ccnc3cc4ccccc4cc23)cc1,inactive
18,CCc1ccc(-c2cc(C(F)(F)F)n3nc(C(=O)Nc4c(C)nn(Cc5ccc(F)cc5)c4C)cc3n2)s1,inactive
19,O=C(CN1C(=O)NC(Cc2c[nH]c3ccccc23)C1=O)Nc1ccc(F)c(F)c1F (stereo unspecified),inactive
20,Cc1ccc2[nH]c3c(c2c1)SC(C)(C)CC3=O,inactive
21,Cc1nc(CS(=O)(=O)c2ccccn2)sc1C(=O)NNC(=O)c1ccccc1,inactive
22,CCCN(CCC)CC(O)Cn1cc(/C=C/C(=O)c2ccc(Br)cc2)c2ccccc21 (stereo unspecified),inactive
23,CC(=O)c1ccc(-c2ccc(C(=O)N(C)Cc3nc(O)c4ccccc4n3)o2)cc1,inactive
24,Fc1ccccc1N1CC(c2ccccc2)C(c2cccs2)=N1 (stereo unspecified),inactive
25,CN(C)/C=N/c1c(Br)cc(Br)c2nonc12,inactive
26,CC(C)c1ccc(NC(=O)Nc2nc(C(N)c3ccccc3)cs2)cc1 (stereo unspecified),28.2 µM (active)

row,Structure (SMILES),Potency
1,COc1ccc(/N=c2\oc3c(OC)cccc3cc2C(=O)NCc2ccco2)c(OC)c1,22.4 µM (active)
2,COc1cccc(/C=C/C(=O)Nc2ccccc2N2CCOCC2)c1,inactive
3,Cc1ccc(O)c(-c2n[nH]c3c2C(c2ccccc2F)N(Cc2ccco2)C3=O)c1 (stereo unspecified),39.8 µM (active)
4,Cc1sc(NC(=O)c2ccco2)nc1-c1ccc2c(c1)CC(C)N2C(=O)C1CC1 (stereo unspecified),28.2 µM (active)
5,Cc1cc(NC(=O)Nc2ccc(Cl)cc2)n(-c2ccccc2)n1,inactive
6,CCCNC(=O)c1nnsc1[S+]([O-])c1ccc(Cl)cc1 (stereo unspecified),6.7 µM (active)
7,N=c1c(C(=O)NC2CCCC2)cc2c(=O)n3ccccc3nc2n1CC1CCCO1 (stereo unspecified),inactive
8,OCCC1CN(C2CCN(c3ccccc3F)CC2)CCN1Cc1ccccc1 (stereo unspecified),inactive
9,Cc1c(N(C)S(=O)(=O)c2cccc(C(=O)NCc3cccnc3)c2)c(=O)n(-c2ccccc2)n1C,inactive
10,NC(=O)c1cc2ccc(O)cc2o/c1=N\Cc1ccccc1,inactive
11,CC(N=C(S)N1CCOCC1)c1ccccc1 (stereo unspecified),inactive
12,Cc1cc(O)nc2c1c(-c1ccccc1)nn2C,inactive
13,OCCNc1nc(Nc2ccc(Br)cc2)nc2ccccc12,inactive
14,Clc1cccc(N2CCN(Cc3nnc(-c4ccccc4)o3)CC2)c1,inactive
15,CC(C)Cn1c(N)c(C(=O)NCC2CCCO2)c2nc3ccccc3nc21 (stereo unspecified),inactive
16,CCCc1cc(NC(=O)COC(=O)c2nccnc2N)n(-c2ccccc2)n1,inactive
17,CCCCn1c(NC(=O)c2ccco2)c(S(=O)(=O)c2ccc(C)cc2)c2nc3ccccc3nc21,inactive
18,Nc1c(C(=O)Nc2ccc(Cl)cc2F)sc2nc(-c3cccs3)ccc12,inactive
19,Cc1cc(O)cc2c(=O)c3ccccc3sc12,inactive
20,O=C(NCCc1csc(-c2cccnc2)n1)c1ccc(Br)o1,inactive
21,COC(=O)C1=CN(Cc2ccccc2)C=C(C(=O)OC)C1c1cc(F)ccc1F,inactive
22,Cc1ccc2c(c1)c(=O)c1ccccc1n2CCCC(=O)Nc1ccc(C)c(F)c1,inactive
23,Cc1cccc(NC(=O)c2ccc(N(Cc3ccccc3)S(C)(=O)=O)cc2)c1,25.1 µM (active)
24,Cc1n[nH]c(C)c1S(=O)(=O)N(CC(=O)NC(C)c1ccccc1)c1ccc(C(C)C)cc1 (stereo unspecified),35.5 µM (active)
25,N#C/C(=C(/O)COC(=O)c1ccccc1O)c1nc2ccccc2s1,inactive
26,CC1Cc2ccccc2N1CC(=O)NC(=O)NC1CCCCC1 (stereo unspecified),inactive

row,Structure (SMILES),Potency
1,N#CC1=C(N)Oc2cc(O)c(Cl)cc2C1c1cccnc1 (stereo unspecified),inactive
2,COc1ccc(CC(=O)Nc2cc(C)ccn2)cc1OC,inactive
3,O=S(=O)(NCc1csc(-c2cccs2)n1)c1cccc(C(F)(F)F)c1,inactive
4,Cc1c(N(C)S(=O)(=O)c2cc(C(=O)NCC3CCCO3)ccc2Cl)c(=O)n(-c2ccccc2)n1C (stereo unspecified),inactive
5,CN(CC(=O)Nc1ccccc1Cl)C(=O)CN1C(=O)NC(c2ccccc2)(c2ccccc2)C1=O,inactive
6,Cc1cc(NC(=O)CCN2CCC(C)CC2)ccc1Br,inactive
7,CN(C)CCCN(C(=O)C1COc2ccccc2O1)c1nc2ccc(F)cc2s1 (stereo unspecified),inactive
8,CNc1nc(-c2ccccc2)cc(-c2ccccc2)n1,inactive
9,Oc1c(C(c2ccccn2)N2CCC(Cc3ccccc3)CC2)cc(Cl)c2cccnc12 (stereo unspecified),inactive
10,CN1c2ccccc2C(C)(C)C12C=Nc1c(cc(N3CCOCC3)c3ccccc13)O2 (stereo unspecified),inactive
11,CCCc1ccc(C2Sc3ccccc3NC3=C2C(=O)c2ccccc23)cc1 (stereo unspecified),31.6 µM (active)
12,CCCCOc1ccc(C(=O)CCN2CCOCC2)cc1,23.8 µM (active)
13,Cc1cccn2c(=O)c3cc(C(=O)NCc4ccco4)c(=N)n(C4CCCCC4)c3nc12,inactive
14,CCOC(=O)c1sc2nc(C3CC3)cc(-c3ccc(F)cc3)c2c1N,inactive
15,Cc1ccc(CN2C(=O)C(C)Oc3ccccc32)cc1 (stereo unspecified),inactive
16,O=S1(=O)C=C(Sc2nc3cc(Cl)ccc3o2)c2ccccc21,10 µM (active)
17,O=C(Nc1ncccn1)c1cccc(Cl)c1,inactive
18,Cn1c(SCc2cc(O)nc(C(C)(C)C)n2)nnc1C(F)(F)F,inactive
19,NNC(=O)c1oc2nc(-c3ccccc3)cc(-c3ccco3)c2c1N,inactive
20,CC(=O)c1cn(Cc2ccccc2)c(=O)n(Cc2ccc(F)cc2)c1=O,inactive
21,COc1cccc(/C=N/NC(=O)c2cc3cc([N+](=O)[O-])ccc3s2)c1O,14.1 µM (active)
22,Fc1cccc(Cc2c(-c3ccco3)nc3ccc(Cl)cn23)c1,39.8 µM (active)
23,c1ccc(C2CC(c3cccs3)=NN2c2ccccc2)cc1 (stereo unspecified),inactive
24,COc1cc(/C=C/C(=O)OCC(=O)NC2CCS(=O)(=O)C2)ccc1OC(F)F (stereo unspecified),inactive
25,CC1CCCC(C)N1C(=O)COC(=O)C12CC3CC(CC(Cl)(C3)C1)C2 (stereo unspecified),inactive
26,COc1ccc(OC)c(Nc2nc(NCc3ccco3)c3ccccc3n2)c1,39.8 µM (active)

row,Structure (SMILES),Potency
1,COc1cccc(CNn2cnnc2)c1O,inactive
2,COc1ccc(C2CC(c3ccccc3Cl)=NN2c2ccc(S(N)(=O)=O)cc2)cc1 (stereo unspecified),inactive
3,Cc1cccc(-c2ccc3[nH]c4c(c3c2)CCN2C[C@@H]([C@H](C)O)[C@@H](N(C)C(=O)Nc3ccc(F)cc3)C[C@@H]42)c1,25.1 µM (active)
4,COc1ccc([N+](=O)[O-])c(S(=O)(=O)c2ccccc2)n1,7.52 µM (active)
5,Cc1c(C(=O)Nc2ccc3c(c2)OCCO3)sc2nc(-c3ccccc3)cn12,39.8 µM (active)
6,Cc1cc(=O)oc2cc(O[C@@H]3O[C@H](CO)[C@H](O)[C@H](O)[C@H]3O)ccc12,inactive
7,CCN(CC)S(=O)(=O)c1cc([N+](=O)[O-])ccc1NNC(=O)Nc1ccc(Cl)c(Cl)c1,39.8 µM (active)
8,Cn1cccc1C1C=C(c2ccc(C(C)(C)C)cc2)Nc2ncnn21 (stereo unspecified),inactive
9,CN(CC(=O)Nc1ccc(Cl)cc1)CC(=O)N1CCc2ccccc21,inactive
10,CCC1=Nc2cc(C(=O)N3CCC(C)CC3)ccc2Sc2ccc(C)cc21,28.2 µM (active)
11,NC(Cc1ccc(F)cc1)c1csc(Nc2ccc(C(F)(F)F)cn2)n1 (stereo unspecified),35.5 µM (active)
12,COCc1c(C(=O)N2CCC(N3CCCCC3)CC2)cnn1-c1ncc(C)c(-c2cccs2)n1,inactive
13,CCOC(=O)c1cc2c(=O)n3ccccc3nc2n(CCOC)/c1=N/C(=O)c1c(-c2c(F)cccc2Cl)noc1C,inactive
14,O=C(NNc1ccccc1Br)C(O)(c1cccc(C(F)(F)F)c1)c1cccc(C(F)(F)F)c1,20 µM (active)
15,COc1ccc(CNC(=O)COC(=O)c2ccc(OCC3CCCO3)cc2)cc1 (stereo unspecified),inactive
16,CC(=O)N1c2c(cc(Br)cc2S(=O)(=O)NCc2ccc(C)cc2)CC1C (stereo unspecified),inactive
17,CCNc1ccc2c(Cl)cc(=O)oc2c1,inactive
18,COc1cccc(N2CCc3c(C)nc4ccc(Cl)cc4c32)c1,inactive
19,Cc1ccn2c(Nc3ccccc3C)c(-c3ccccn3)nc2c1,15.8 µM (active)
20,Cc1cc(C)c(OCCCCNCc2ccccc2)c(Cl)c1,39.8 µM (active)
21,CCOc1ccc(C(=O)COC(=O)Cn2cnc3c2c(=O)n(C)c(=O)n3C)cc1,inactive
22,CCCc1cc(NCc2ccccn2)n2c(nc3ccccc32)c1C#N,inactive
23,COc1ccc(Sc2ccc(-c3nc4cnccn4c3NC3CCCCC3)cc2OC)cc1,inactive
